Screens (PubChem BioAssay)
A selection: hits, their analogues and other compounds. The true share with any hit is near 6.9%.
IL1B secr inh – qHTS for Inhibitors of Inflammasome Signaling: IL-1-beta AlphaLISA Primary Screen. THP-1 LPS/ATP IL-1B secretion, AlphaLISA, 16 h; hits give low values. activity change, % at 57.5 µM. 4.7% of 360,000 active. AID 743279, 2014; in the data active means activity change below about -50%; inconclusive means mostly about -30% to -49%; further: on the % scale 0 is the no-effect control and ±100 the full control effect
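THP-1 cells pretreated 1 hr with compounds (up to 57.5 uM final), then stimulated with LPS (250 ng/mL final) plus ATP (1.25 mM final); secreted IL-1B measured by AlphaLISA after 16 hr, decreased signal indicating inhibition.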
MCF10A rerep – A quantitative high throughput screen for small molecules that induce DNA re-replication in MCF 10a normal breast cells. Potency, µM (highest dose often 46.1 µM), without a hit: at the highest dose activity, positive = re-replication, usual class: activators. MCF 10A DNA re-replication, Hoechst nuclear intensity, 48 h. 2.9% of 350,000 active; further: potency means the concentration at half of the fitted maximal effect; % of control where 0% means no effect; nearly all actives have a fitted effect of over 50% in size
Vif-APOBEC3G blk – qHTS for Inhibitors of Vif-A3G Interactions: qHTS; Potency, µM (series often up to 46.1 µM), for the others: at the top dose activity, negative = active, most hits filed as inhibitors; HeLa A3G-eYFP + Vif (tagged APOBEC3G with the HIV-1 protein that degrades it), YFP fluorescence, overnight; 0.076% of 410,000 active; DNA dC->dU-editing enzyme APOBEC-3G (Homo sapiens), Q9HC16; further: potency means the concentration at half of the fitted maximal effect; on the % scale 0 is the no-effect control and ±100 the full control effect; nearly all actives have a fitted effect of over 60% in size
Target sequence (Q9HC16 whole entry, looked up): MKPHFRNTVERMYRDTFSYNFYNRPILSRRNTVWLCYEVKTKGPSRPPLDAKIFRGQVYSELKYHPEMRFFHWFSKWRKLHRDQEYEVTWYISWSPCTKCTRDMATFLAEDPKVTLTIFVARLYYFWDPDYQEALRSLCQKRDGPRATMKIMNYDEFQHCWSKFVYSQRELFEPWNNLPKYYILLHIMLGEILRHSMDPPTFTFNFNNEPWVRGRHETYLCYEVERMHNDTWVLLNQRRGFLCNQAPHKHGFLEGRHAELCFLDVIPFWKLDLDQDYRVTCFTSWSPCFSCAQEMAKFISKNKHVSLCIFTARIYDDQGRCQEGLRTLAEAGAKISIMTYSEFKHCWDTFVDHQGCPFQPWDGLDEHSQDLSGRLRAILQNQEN
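Read-out is eYFP fluorescence (Ex 488/Em 500-530) from Vif-expressing HeLa A3G-eYFP cells; more signal means A3G escaped Vif-mediated degradation. Cells plated overnight, compound pinned in, incubated overnight at 37 deg C.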
Giardia killer – Small Molecules that selectively kill Giardia lamblia: qHTS; AID 540267, 2011; activity change, % at 7.66 µM, hits read low; Giardia lamblia trophozoite viability; 0.15% of 340,000 active; in the data active means activity change below about -80%; inconclusive means between about -30% and that limit;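 further: parasites exposed to compound for two days anaerobically before the ATP read; on the % scale 0 is the no-effect control and ±100 the full control effect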
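Media and compound were dispensed first, then trophozoites at 100 cells/well; plates sat 48 hrs at 37 deg C without oxygen before ATP luminescence reagent was added and read after 15-30 min at room temperature.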
Vif-APOBEC3F blk – qHTS for Inhibitors of Vif-A3F Interactions: qHTS | HeLa A3F-eYFP + Vif (tagged APOBEC3F with the HIV-1 protein that degrades it), YFP fluorescence increase | 0.2% of 390,000 active | Potency, µM (series often up to 46.1 µM), for the others: top-dose activity, negative = active; further: potency means the concentration at half of the fitted maximal effect; % of control where 0% means no effect; nearly all actives have a fitted effect of over 65% in size
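HeLa cells stably expressing A3F-eYFP plus Vif, plated and incubated overnight at 37 deg C, then exposed to compounds overnight at 37 deg C. Blocked degradation read as raised yellow fluorescence (Ex 488/Em 500-530).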
SW480 rereplic – A quantitative high throughput screen for small molecules that induce DNA re-replication in SW480 colon adenocarcinoma cells | AID 624297, 2012 | 1.8% of 340,000 active | SW480 DNA re-replication, Hoechst DNA content imaging, 48 h | Potency, µM (top dose mostly 46.1 µM), inactives show at the top dose re-replication activation, usual class: activators; further: potency means the concentration at half of the fitted maximal effect; % of control where 0% means no effect; nearly all actives have a fitted effect of over 55% in size
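Quantitative HTS format with DMSO vehicle controls; 48 hr drug incubation at 37 C, then 40 min Hoechst staining and scanning imager measurement at 405 nm excitation.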
* hit, by the source's call; i = inactive; ? = inconclusive; . = not tested or not shown; [ ] = dose if it differs, or a comment. Unless noted, the call rests on the fitted dose curve; in most records, active means well fitted curve in the direction sought with a large enough effect; inconclusive means small, poorly fitted or top-dose-only effect, or another doubt; inactive means no such curve, though single readings can be large; an effect the other way counts as inactive or inconclusive.

SMILES | IL1B secr inh | MCF10A rerep | Vif-APOBEC3G blk | Giardia killer | Vif-APOBEC3F blk | SW480 rereplic
c1ccc(-c2c[n+]3c(n2-c2ccccc2)CCC3)cc1 | 0 | 15% | 7% | 6 | -4% | 2%
CCOC(=O)c1[nH]cnc1C(=O)Nc1ccccn1 | -64* | ? | -8% | 0 | 1% | 23%
CCc1nc(SCC(=O)Nc2ccc3c(c2)OCCO3)c2oc3ccccc3c2n1 | 4 | 23µM* | -1% | -16 | -14% | 1%
COc1cc(Br)cc(C=Nc2cccc(C(F)(F)F)c2)c1O | -50* | 21µM* | 1% | 6 | -13% | -1%
CC1(C)CC(=O)C(C(c2ccncc2)C2C(=O)CC(C)(C)CC2=O)C(=O)C1 | -1 | 1% | -3% | 8 | 3% | 6%
Brc1ccccc1C1CC(c2ccccc2)=Nc2ccccc2N1 (centres undefined) | ? | 23µM* | -9% | -15 | ? | ?
Cc1cccc(C(=O)Nc2ccccc2C(=O)OCc2cc(=O)n3nc(C4CC4)sc3n2)c1 | . | . | 3% | . | -7% | .
CCc1nc(N)c(C#N)c(-c2ccc(F)cc2)c1C | 9 | -2% | 0% | -9 | -1% | -5%[9.22 µM]
Cc1ccc2c(c1)N(C(=O)CCC(=O)NCc1ccccc1Cl)CC(C)O2 (centres undefined) | . | . | 2% | . | 4% | .
Cc1ccc(-n2ncc3c(Nc4cccc(C(F)(F)F)c4)ncnc32)cc1C | . | . | -6% | . | -28% | .
COc1ccc(CNC(=O)c2cc3c(=O)n4cccc(C)c4nc3s2)cc1 | . | . | 1% | . | -6% | .
O=C(O)c1ccccc1OP(=O)(O)O | . | 0% | . | . | . | -1%
COC(=O)c1cn(C(=O)c2ccc(OC)c(OC)c2)c2ccccc12 | 8 | -5% | ? | -13 | ? | 0%
COc1ccc(NC(NC(=O)c2ccc(OC)cc2)C(Cl)(Cl)Cl)cc1 (centres undefined) | -78* | 2% | 0% | 0 | -16% | 0%
COCCNC(=O)CSc1nc2cc3c(cc2c(=O)n1CCCCCC(=O)NCCc1ccc(OC)c(OC)c1)OCO3 | . | . | -1% | . | 0% | .
CC(=O)Nc1ccccc1-c1nc2ccccc2n(C(C)C(=O)Nc2cccc(C)c2C)c1=O (centres undefined) | . | . | -5% | . | -5% | .
O=C(NCCc1nc2ccccc2n1Cc1ccc(F)cc1)c1ccco1 | . | . | -1% | . | 0% | .
COc1ccccc1/C=C/C(=O)NCCC1=CCCCC1 | -50* | -7% | -5% | -5 | 0% | 2%
CC(C)(C)c1csc(NC(=O)c2ccccc2O)n1 | -83* | ? | -2% | -5 | 11% | -10%[9.22 µM]
C/C(CCN1CCCCc2nc(C)c(C)cc21)=N\O[C@H](C)c1cn([C@H](CO)Cc2ccccc2)nn1 | . | 7% | . | . | . | 0%
CCCCOc1ccc(Nc2cc(Cl)ccc2C(=O)O)cn1 | 3 | 16µM* | 2% | 3 | 10% | 7%
Cc1cc(-c2cn3ccccc3n2)c(C)n1-c1ccccc1 | -11 | 21µM* | 1% | ? | ? | ?
CCc1ccc(NC(=O)c2cc3c(=O)n(Cc4cccs4)ccc3nc2C)cc1 | . | . | -5% | . | -7% | .
COc1ccc(C(=O)Nc2ccc3nc(C)sc3c2)cc1OC | -58* | 3% | 1% | -2 | 0% | -12%
COC(=O)c1ccc(C(=O)Nc2ccc(F)cc2)cc1 | 11 | -4% | -1% | 8 | 0% | -27%[9.22 µM]
